# Compounds without any hit were thinned out: in the full panel of roughly 83,000, 20% have a hit.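 Cell lines were cultured in 96-well plates, exposed to a single compound concentration, and assessed for percent growth 48 hours later.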 Values without a mark were called inactive. Active and inactive are the calls of the source. The calls were made as follows: active = growth percent below 10; inactive = the rest.
# Key:
# Assay in all cases: NCI-60 one-dose screen, 48 h (100 = growth as untreated, 0 = no growth, -100 = all killed)
# Conditions in all cases: 10 µM
# [1] = tested on: NCI-H23 lung
# [2] = tested on: NCI-H226 lung
# [3] = tested on: HOP-62 NSCLC
# [4] = tested on: NCI-H460 lung
# [5] = tested on: HOP-92 NSCLC
# [6] = tested on: NCI-H522 lung
# [7] = tested on: A549/ATCC NSCLC
# [8] = tested on: 786-0 renal
# [9] = tested on: COLO 205 colon
SMILES,growth [1],growth [2],growth [3],growth [4],growth [5],growth [6],growth [7],growth [8],growth [9]
CC(=O)Oc1cc(OC(C)=O)c2ccccc2c1OC(C)=O,70.8%,88.4%,90%,86.6%,107%,68.2%,82.5%,103%,92.9%
CCN(CC)CC(=O)N(CC)c1ccc(C)c(Cl)c1,103%,99.8%,91%,104%,90.1%,83.8%,86.3%,98.4%,101%
O=C(CCCCC(=O)Oc1c(Cl)cc(Cl)cc1[N+](=O)[O-])Oc1c(Cl)cc(Cl)cc1[N+](=O)[O-],96.5%,106%,102%,106%,118%,89.5%,103%,101%,121%
Cc1ccc(NCCNCC(C)(C)O)c2c(=O)c3ccc(Cl)cc3sc12,52%,76.6%,80.1%,-73.7% (active),21%,49.4%,-42.9% (active),54%,-79.2% (active)
CCc1ccc(-c2ccc(-n3nc(C)c4c(N)nc(Cc5ccccc5)nc43)cc2)cc1,77.2%,56.6%,65.6%,51.4%,47.2%,49.2%,52.4%,46.6%,95.3%
COc1ccc(/C=C2\CCCC3=C2NC(N)=NC3c2ccc(OC)cc2)cc1 (configuration not stated),94.1%,77.3%,110%,99.2%,68.6%,77.3%,89.4%,106%,112%
O=C(Nc1ccc(F)cc1)c1cc2ccccc2cc1O,61.8%,74.2%,78.7%,80.5%,2.82% (active),56.5%,75.8%,93.5%,95.5%
CCn1cc(C(=O)O)c(=O)c2cc(F)c(N3CCNCC3)cc21,108%,92.3%,108%,104%,115%,104%,103%,108%,102%

# From PubChem BioAssay (NCI)
